About 1,900 (0.58%) of roughly 330,000 compounds were called active. Inconclusive results (about 4%) are left out. No stated cut-off is given here; in the data, inconclusive means inhibition above about 70% without an active follow-up result; inactive means below that. The list is a sample of the results. Entries with a potency or affinity are not part of this list.
Test: M. tuberculosis growth inhibition, HTS (AID 449762);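 further: bacterial growth assessed after seven days of incubation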
Settings: M. tuberculosis H37Rv growth inhibition, 7H9 media; at 25 µM; hits give high values

SMILES | inhibition
O=C(O)c1cccnc1SCC(=O)N1CCCc2ccccc21 | -17% (inactive)
COc1ccccc1N1CCN(C(=O)CNC(=O)c2ccc(Cl)cc2Cl)CC1 | 4.89% (inactive)
CC[n+]1c(/C=C/N(C)c2ccccc2)sc2ccc(Cl)cc21 | 0.95% (inactive)
CCn1c(/C=C/N(C)c2ccccc2)[n+](CC)c2ccc(Cl)cc21 | 0.68% (inactive)
CCCC(C)NC(=O)c1c2c(nc3ccccc13)CCC2 (stereo not given) | -4.36% (inactive)
Cc1cc(OC(=O)c2ccco2)c2c3c(c(=O)oc2c1)CCC3 | -2.68% (inactive)
O=C(Oc1cc2oc(=O)c3c(c2cc1Cl)CCCC3)c1cccs1 | 9.78% (inactive)
CN(C)c1c(N)c(=O)oc2ccccc12 | -9.33% (inactive)
COc1ccc(-c2nc3ccc(C)cn3c2NCc2ccccc2)cc1SC1CCCCC1 | 5.05% (inactive)
CCCCNc1c(-c2ccc(OC)c(SC3CCCCC3)c2)nc2ccc(Cl)cn12 | 8.29% (inactive)
CN(CC(O)COCc1ccccc1F)C1CCCCC1 (stereo not given) | -0.04% (inactive)
O=C(O/N=C\c1ccc(N2CCCCC2)c([N+](=O)[O-])c1)c1c(F)cccc1F | 2.52% (inactive)
Cc1ccc(C(=O)O/N=C\c2ccc(N3CCOCC3)c([N+](=O)[O-])c2)cc1 | 0.26% (inactive)
O=C(Cn1cnc([N+](=O)[O-])n1)c1ccccc1 | 0.7% (inactive)
COc1ccc(Nc2cc(Nc3cccc(OC)c3)ncn2)cc1 | 0.6% (inactive)
O=C(O)c1cccc(N/N=C/c2ccc(OC(F)(F)F)cc2)c1 | 4.3% (inactive)
Cc1nc2scc(-c3ccc(Cl)cc3)c2c(=O)n1N | -5.38% (inactive)
Cc1nc2scc(-c3ccc(C(C)C)cc3)c2c(=O)n1N | 6.8% (inactive)
CCOc1ccc(N2C(=O)CCC2=O)cc1 | -7.32% (inactive)
C1=Nc2ccccc2CN1c1ccccc1 | -10.9% (inactive)
CCCc1cc(N2CCC(C(N)=O)CC2)nc(-c2ccccc2)n1 | 5.28% (inactive)
Nc1nc2ccccc2n1/N=C/c1cccnc1 | -4.9% (inactive)
COc1ccc(/C=N/n2c(N)nc3ccccc32)cc1OC | 4.73% (inactive)
Cc1ccc(C(=O)Nc2nc(C(C)(C)C)cs2)s1 | 56.8% (inactive)

SMILES | inhibition
Clc1ccc2nc(-c3ccncc3)cc(-c3ccccc3)c2c1 | 3.77% (inactive)
Cc1ccc2nc(-c3ccc(NS(C)(=O)=O)cc3)cc(-c3ccccc3)c2c1 | 0.07% (inactive)
COc1ccc(S(=O)(=O)N2CCN(C(=O)c3ccco3)CC2)cc1C(C)(C)C | -13.2% (inactive)
Cc1cccc(Sc2ccc([N+](=O)[O-])cc2[N+](=O)[O-])n1 | 19.9% (inactive)
Cc1cc(C)nc(Sc2ccc([N+](=O)[O-])cc2[N+](=O)[O-])n1 | 0.29% (inactive)
COc1ccc(OC)c(N/C(C)=C/C(=O)c2ccc(C)o2)c1 | 5.43% (inactive)
C/C(=C\C(=O)c1ccc(C)o1)Nc1ccc(C(=O)O)cc1C | -5.52% (inactive)
Cc1ccn2c(-c3csc(NCc4ccco4)n3)c(C)nc2c1 | 7.31% (inactive)
Cc1nc2sccn2c1-c1csc(NCc2ccccc2)n1 | 54.7% (inactive)
O=C(COC(=O)CCN1C(=O)c2ccccc2C1=O)Nc1ccccc1[N+](=O)[O-] | -0.89% (inactive)
O=C(Nc1ccccc1)C1C2/C=C\CCCCC21 (stereo not given) | 5.24% (inactive)
Cc1ccc(NC(=O)C2C3/C=C\CCCCC32)cc1 (stereo not given) | -6.56% (inactive)
Cc1cc(F)ccc1S(=O)(=O)N1CCCOC1CNC(=O)C(=O)NC1CCCCC1 (stereo not given) | -6.82% (inactive)
CCOC(=O)N1CCN(c2c(NCCCN3CCCCCC3)c(=O)c2=O)CC1 | 1.01% (inactive)
CCOC(=O)/C(=N/Nc1ccccc1)N1CCCc2ccccc21 | 0.18% (inactive)
CCOC(=O)/C(=N/Nc1ccccc1OC)N1CCCc2ccccc21 | 0.45% (inactive)
Cc1ccc(S(=O)(=O)Cc2sc3ccccc3[n+]2C)cc1 | -1.05% (inactive)
COc1ccc(NC(=O)C(CC(=O)O)Cc2ccccc2)cc1 (stereo not given) | -9.83% (inactive)
Cc1ccc(SCCNC(=O)/C=C/c2ccc(Cl)cc2)cc1 | -7.24% (inactive)
CC(=O)c1ccc(-c2ccc(/C=C(/Sc3n[nH]c(C)n3)C(=O)O)o2)cc1 | -2.81% (inactive)
Cc1nc(S/C(=C/c2ccc(-c3ccc(C(=O)O)cc3)o2)C(=O)O)n[nH]1 | -0.51% (inactive)
CCCN1CCN(C(=O)c2ccc(CS(=O)c3ccc(Cl)cc3)o2)CC1 (stereo not given) | -5.84% (inactive)
Cc1ccc(C(=O)N(c2ccccn2)C(C)c2ccco2)cc1C (stereo not given) | 6.78% (inactive)
Cc1ccc(Nc2nc(CSc3n[nH]c(N)n3)cs2)cc1 | 0.79% (inactive)

SMILES | inhibition
c1ccc(-c2nc(CSc3nnc(-c4cccs4)o3)cs2)cc1 | 3.49% (inactive)
CCc1ccc(NC(=O)C(NS(=O)(=O)c2ccc3c(c2)CCN3C(C)=O)C(C)C)cc1 (stereo not given) | 0.33% (inactive)
CCN(CC)c1nc(Nc2ccc([N+](=O)[O-])cc2)nc(N(CC)CC)n1 | 6% (inactive)
Cc1ccc(Nc2nc(N)c3ccccc3n2)cc1Cl | 11.2% (inactive)
Cc1ccc(NC(=O)c2ccsc2)cc1NS(C)(=O)=O | -6.89% (inactive)
C=CCc1c(C)nc(C)nc1N/N=C/c1ccc([N+](=O)[O-])cc1 | -6.42% (inactive)
CN1CCN(C(=O)CCn2c(=O)c3cccn3c3cccnc32)CC1 | 6.95% (inactive)
O=C(Cn1c(=O)c2cccn2c2cccnc21)N1CCN(c2ccc(Cl)cc2)CC1 | 0.96% (inactive)
Cc1cc2nc(C3CCN(Cc4nnnn4Cc4ccccc4)CC3)[nH]c2cc1C | 34% (inactive)
Cc1ccc(CN2CCC(c3nc4ccc(Cl)cc4[nH]3)CC2)cc1 | 2.51% (inactive)
CC(=O)Nc1ccc(SCC(=O)Nc2sccc2C#N)cc1 | -2.99% (inactive)
O=C(OCC(=O)c1c[nH]c2ccccc12)c1ccc(Br)o1 | 5.56% (inactive)
O=C(OCC(=O)c1c[nH]c2ccccc12)c1cncc(Br)c1 | -0.17% (inactive)
CCOC(=O)c1c(NC(=O)c2ccccc2C(=O)O)sc2c1CCCC2 | -6.92% (inactive)
CCOC(=O)c1c(NC(=O)c2ccccc2C(=O)O)sc2c1CCC2 | -2.86% (inactive)
CCN1CCN(CC(O)COc2ccc(C)c(C)c2)CC1 (stereo not given) | 4.44% (inactive)
COC(=O)c1sccc1NC(=O)c1ccccc1C(=O)O | 1.76% (inactive)
CCn1nc(NC(=O)c2ccncc2)c2cc3ccccc3nc21 | 2.23% (inactive)
CCn1nc(NC(=O)c2ccncc2)c2cc3ccc(C)cc3nc21 | 4.05% (inactive)
O=C(Nc1ccccc1C(=O)O)c1cc(S(=O)(=O)N2CCCCC2)c(Cl)cc1Cl | -1.16% (inactive)
CCn1c2ccc(CC(=O)O)cc2c2cc(CC(=O)O)ccc21 | -11.4% (inactive)
COc1ccc(NC(=O)CN2CCN(CC(=O)Nc3ccccc3F)CC2)c(OC)c1 | -3.25% (inactive)
Cc1ccc(NC(=O)c2nc[nH]c2C(=O)NCCCNC(=O)c2[nH]cnc2C(=O)Nc2ccc(C)cc2)cc1 | 5.52% (inactive)
Cc1ccc(Nc2ccc(-n3ccnc3)nn2)cc1C | -0.37% (inactive)

SMILES | inhibition
c1ccc(Nc2ccc(-n3ccnc3)nn2)cc1 | -2% (inactive)
COCc1cc(=O)[nH]c(/N=C(\N)Nc2ccc(C)cc2)n1 | -14.4% (inactive)
Cc1nn(C)c(C)c1Nc1ccc(N2C(=O)C3C4C=CC(C4)C3C2=O)cc1[N+](=O)[O-] (stereo not given) | 10.1% (inactive)
CCCn1nnnc1SCC(=O)N1C(C)CCCC1C (stereo not given) | 5.01% (inactive)
COc1ccc(C(OCC(O)CNCCc2ccccc2)c2ccc(OC)cc2)cc1 (stereo not given) | 19.9% (inactive)
COc1ccccc1COCC(O)CNCCc1ccc(C(F)(F)F)cc1 (stereo not given) | 1.34% (inactive)
O=C(O)CCn1nnc(-c2ccccc2)n1 | -0.81% (inactive)
COc1ccc(OCC(=O)N(Cc2ccco2)C2CCS(=O)(=O)C2)cc1 (stereo not given) | 3.83% (inactive)
Cc1ccc(S(=O)(=O)N2CCCCC2)cc1NC(=O)C1CCC1 | 0.72% (inactive)
Cc1ccc(-c2nc3ccccc3c(=O)o2)cc1 | 12.5% (inactive)
Cc1ccc(-c2nc3ccsc3c(=O)[nH]2)cc1 | 5.58% (inactive)
C=CCN1C(=O)/C(=C/c2cccs2)S/C1=N\S(=O)(=O)c1ccc(F)cc1 | 0.38% (inactive)
COc1ccc(NC(=O)CCNC(=O)C2CCN(S(=O)(=O)c3ccc(OC)cc3)CC2)cc1 | 10.1% (inactive)
CC(C)(C)OC(=O)COc1cc(O)c2c(=O)cc(-c3ccccc3)oc2c1 | 39.4% (inactive)
O=C(COc1cc(O)c2c(=O)cc(-c3ccccc3)oc2c1)c1ccccc1 | -3.97% (inactive)
CSc1nnc(-c2cc(Br)ccc2N=Cc2c(C)[nH]n(-c3ccccc3)c2=O)c(=O)[nH]1 | 4.16% (inactive)
O=[N+]([O-])c1c(Nc2ccccc2O)cc(N2CCOCC2)c2nonc12 | 0.81% (inactive)
CCOC(=O)C1CCCN(S(=O)(=O)c2ccc(-c3cc(C)no3)s2)C1 (stereo not given) | 3.93% (inactive)
CCO[C@H]1OC(C(=O)NCc2nc3ccccc3[nH]2)=C[C@@H](c2ccccc2)[C@@H]1CCCO | -4.83% (inactive)
CCO[C@@H]1OC(C(=O)NCc2nc3ccccc3[nH]2)=C[C@H](c2ccccc2)[C@H]1CCCO | 10.6% (inactive)
Cc1ccc(C)n1CCN1CCN(C(=O)CSc2nc3ccccc3nc2N2CCOCC2)CC1 | 5.46% (inactive)
O=C(CSc1nc2ccccc2nc1N1CCCCC1)N1CCN(c2ccccc2)CC1 | -7.86% (inactive)
COc1ccc2[nH]c(=O)c(CN(CC3CCCO3)S(=O)(=O)c3ccccc3)cc2c1 (stereo not given) | 2.57% (inactive)

From PubChem BioAssay AID449762 (Southern Research Specialized Biocontainment Screening …, 2010)
